# Test results taken from PubChem BioAssay (NCATS).
# Several values for one entry are separate records, joined by “and”; a condition that tells them apart may be missing. Equal entries are not always repeated. A number with no mark means an inactive call. Inconclusive results are not listed. Activity calls are given as the source filed them. The call rests on the fitted dose curve; in most records, active means well fitted curve in the direction sought with a large enough effect; inconclusive means small, poorly fitted or top-dose-only effect, or another doubt; inactive means no such curve, though single readings can be large or run the other way.
# Target: T1, Hexokinase-4 (Homo sapiens) + Glucokinase regulatory protein (Homo sapiens) (UniProt P35557+Q14397)
# Test: qHTS assay for inhibitors of recombinant human GCK-GKRP interaction: ADP-Glo assay (AID 743206);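 further: plate controls were DMSO plus enzyme for no effect and no enzyme for full effect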
# Conditions: ADP-Glo luminescence, 60 min; series mostly up to 76.9 µM; activity, positive = activation: at the top concentration
# Summary of the method: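 Pin-transferred compounds meet a 15 nM GST-GCK/15 nM FLAG-GKRP/2 uM S6P mix (dispense concentrations). ATP is then added to 0.4 mM final with 5 mM glucose, and the reaction runs 60 min at room temperature. ADP is quantified luminescently.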
# T1 sequence (P35557 whole entry, looked up): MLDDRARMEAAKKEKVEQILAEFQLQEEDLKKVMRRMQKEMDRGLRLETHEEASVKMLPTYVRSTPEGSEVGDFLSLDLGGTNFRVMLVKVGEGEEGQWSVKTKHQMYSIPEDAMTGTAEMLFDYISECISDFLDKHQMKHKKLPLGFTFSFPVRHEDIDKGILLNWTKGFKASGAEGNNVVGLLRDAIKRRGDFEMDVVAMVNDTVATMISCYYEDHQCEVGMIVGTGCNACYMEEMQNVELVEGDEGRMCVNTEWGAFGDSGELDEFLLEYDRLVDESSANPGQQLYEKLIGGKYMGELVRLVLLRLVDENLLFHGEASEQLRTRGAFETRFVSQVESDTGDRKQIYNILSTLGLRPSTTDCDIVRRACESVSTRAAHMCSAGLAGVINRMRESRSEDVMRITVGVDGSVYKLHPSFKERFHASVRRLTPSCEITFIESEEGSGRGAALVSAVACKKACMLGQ
# T1 sequence (Q14397 whole entry, looked up): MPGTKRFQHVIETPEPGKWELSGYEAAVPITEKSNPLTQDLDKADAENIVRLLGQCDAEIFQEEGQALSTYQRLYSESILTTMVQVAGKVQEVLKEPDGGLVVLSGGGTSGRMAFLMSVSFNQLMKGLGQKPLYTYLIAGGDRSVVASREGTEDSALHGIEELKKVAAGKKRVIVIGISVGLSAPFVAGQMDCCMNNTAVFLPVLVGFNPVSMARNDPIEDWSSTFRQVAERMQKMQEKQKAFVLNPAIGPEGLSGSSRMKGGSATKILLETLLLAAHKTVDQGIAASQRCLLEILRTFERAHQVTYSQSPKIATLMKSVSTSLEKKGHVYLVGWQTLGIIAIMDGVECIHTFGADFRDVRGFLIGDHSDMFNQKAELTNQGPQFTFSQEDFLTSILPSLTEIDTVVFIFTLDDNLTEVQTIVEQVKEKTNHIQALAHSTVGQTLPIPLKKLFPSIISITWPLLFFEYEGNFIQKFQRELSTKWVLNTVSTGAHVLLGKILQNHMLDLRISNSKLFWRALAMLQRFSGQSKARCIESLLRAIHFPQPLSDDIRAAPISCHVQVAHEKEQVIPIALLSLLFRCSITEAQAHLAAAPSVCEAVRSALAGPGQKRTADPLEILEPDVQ
row,SMILES,"activity, positive = activation [%]"
1,O=c1[nH]c2cc(Cl)c(Cl)cc2[nH]c1=O,1.77
2,Fc1cccc(/C=N/N=C/c2cccc(F)c2)c1,2.09
3,Oc1cc(O)cc(/C=C/c2ccc(O)c(O)c2)c1,-21.5
4,OC[C@H]1O[C@@H](n2cnc3c(Nc4ccccc4)ncnc32)[C@H](O)[C@@H]1O,0.172
5,CN(C)c1ccc(/C=C2\C(=O)Nc3ccccc32)cc1,-0.997
6,Cc1ccc(O)c(N=Nc2ccccc2)n1,-23
7,CC[C@@H](C)[C@H]1O[C@]2(CC[C@H]1C)C[C@@H]1C[C@@H](CC=C(C)[C@@H](O[C@H]3C[C@H](OC)[C@@H](O[C@H]4C[C@H](OC)[C@@H](O)[C@H](C)O4)[C@H](C)O3)[C@@H](C)C=CC=C3CO[C@@H]4[C@H](O)C(C)=C[C@@H](C(=O)O1)[C@]34O)O2,-0.374
8,CN1CCc2cc(NC(=O)Nc3cccnc3)ccc21,-0.0709
9,O=C(c1ccc(OCCCc2cnc[nH]2)cc1)C1CC1,6.92
10,O=C(O)c1cc(=O)c2ccccc2[nH]1,-0.457
11,O=C1NC(=O)/C(=C/c2ccc(-c3ccc(F)cc3O)o2)S1,-2.38
12,O=C1NC(=O)/C(=C/c2ccc3nccnc3c2)S1,-1.45
13,O=C(/C=C/c1ccc(O)c(O)c1)OCCc1ccccc1,3.86

# Target: T1, Hexokinase-4 (Homo sapiens) + Glucokinase regulatory protein (Homo sapiens)
# Test: qHTS assay for inhibitors of recombinant human GCK-GKRP interaction: HTRF assay (AID 743207);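 further: 0% = DMSO with GCK present and -100% = DMSO wells lacking GCK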
# Conditions: recombinant GCK-GKRP HTRF binding, 60 min, with sorbitol-6-phosphate; series mostly up to 57.5 µM; activity change, negative = inhibition: at the top concentration
# Summary of the method: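 Titration screening format: recombinant GST-GCK and FLAG-GKRP at 5 nM, S6P at 2 uM, labelled anti-tag antibodies, 60 min at RT, dual-wavelength HTRF readout.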
row,SMILES,"activity change, negative = inhibition [%]"
1,O=c1[nH]c2cc(Cl)c(Cl)cc2[nH]c1=O,4.74
2,Fc1cccc(/C=N/N=C/c2cccc(F)c2)c1,9.9
3,OC[C@H]1O[C@@H](n2cnc3c(Nc4ccccc4)ncnc32)[C@H](O)[C@@H]1O,-5.18
4,CN(C)c1ccc(/C=C2\C(=O)Nc3ccccc32)cc1,-7.84
5,Cc1ccc(O)c(N=Nc2ccccc2)n1,-4.97
6,CC[C@@H](C)[C@H]1O[C@]2(CC[C@H]1C)C[C@@H]1C[C@@H](CC=C(C)[C@@H](O[C@H]3C[C@H](OC)[C@@H](O[C@H]4C[C@H](OC)[C@@H](O)[C@H](C)O4)[C@H](C)O3)[C@@H](C)C=CC=C3CO[C@@H]4[C@H](O)C(C)=C[C@@H](C(=O)O1)[C@]34O)O2,14.8
7,O=C(c1ccc(OCCCc2cnc[nH]2)cc1)C1CC1,1.39
8,O=C(O)c1cc(=O)c2ccccc2[nH]1,-4.28
9,O=C1NC(=O)/C(=C/c2ccc(-c3ccc(F)cc3O)o2)S1,2.34
10,O=C1NC(=O)/C(=C/c2ccc3nccnc3c2)S1,-13.3
11,O=C(/C=C/c1ccc(O)c(O)c1)OCCc1ccccc1,6.58

# System: not listed separately
# Test: qHTS Assay for Identifying Gametocytocidal Compounds (AID 743244); further: potency means the concentration at half of the fitted maximal effect;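 on max response: on the % scale 0 is the no-effect control and ±100 the full control effect; actives lower the fluorescent signal which means gametocytes are killed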
# Conditions: P. falciparum 3D7 stage III-V gametocytes, alamarBlue, 72 h; max response: active compounds read low
# Summary of the method: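 Stage III–V gametocytes of P. falciparum 3D7 were seeded at 20,000 cells/well onto pre-dispensed compounds. After 72 h, 37 °C, 5% CO2, alamarBlue was added for another 24 h.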
SMILES,max response,Potency
O=C(CCN1CCN(CCO)CC1)N1c2ccccc2Sc2ccc(C(F)(F)F)cc21,-4.95%,
Fc1cccc(/C=N/N=C/c2cccc(F)c2)c1,22.7%,
Oc1cc(O)cc(/C=C/c2ccc(O)c(O)c2)c1,42.8%,
COC(=O)[C@H]1[C@H]2C[C@@H]3c4[nH]c5cc(OC)ccc5c4CCN3C[C@H]2C[C@@H](OC(=O)/C=C/c2cc(OC)c(OC)c(OC)c2)[C@@H]1OC,-0.068%,
CN(C)CCn1nnnc1SCC1=C(C(=O)O)N2C(=O)[C@@H](NC(=O)Cc3csc(N)n3)[C@H]2SC1,19.2%,
[O-][n+]1ccccc1SSc1cccc[n+]1[O-],,0.148 µM (active)
CCCCCCOc1ccccc1C(N)=O,-0.639%,
OC[C@H]1O[C@@H](n2cnc3c(Nc4ccccc4)ncnc32)[C@H](O)[C@@H]1O,-5.57%,
Cc1ccc(O)c(N=Nc2ccccc2)n1,,2.51 µM (active)
CC[C@@H](C)[C@H]1O[C@]2(CC[C@H]1C)C[C@@H]1C[C@@H](CC=C(C)[C@@H](O[C@H]3C[C@H](OC)[C@@H](O[C@H]4C[C@H](OC)[C@@H](O)[C@H](C)O4)[C@H](C)O3)[C@@H](C)C=CC=C3CO[C@@H]4[C@H](O)C(C)=C[C@@H](C(=O)O1)[C@]34O)O2,,2.64 µM (active)
C=C(Nc1ccc(OCC)cc1)Nc1ccc(OCC)cc1,14.6% and 14.3%,
CN1CCN(c2cc3c(nn2)Oc2ccccc2N3C)CC1,-7.02%,
CCCCC[C@H](O)/C=C/[C@@H]1[C@@H](C/C=C\CCCC(=O)O)[C@@H](O)C[C@H]1O,-4.72% and 7.02%,
c1ccc(CCNc2nc(-c3ccccc3)cs2)cc1,-4.46%,
C[N+]1(C)[C@@H]2CC(OC(=O)[C@H](CO)c3ccccc3)C[C@H]1[C@@H]1O[C@@H]12 (some centres not stated),-10.6%,
O=C(O)[C@H](CC(=O)N1C[C@H]2CCCC[C@H]2C1)Cc1ccccc1,-8.96%,
Cc1ccc(C(=O)c2ccc(CC(=O)O)n2C)cc1,39.2%,
CC1(C)S[C@@H]2[C@H](NC(=O)[C@H](NC(=O)N3CCN(S(C)(=O)=O)C3=O)c3ccccc3)C(=O)N2[C@H]1C(=O)O,9.5%,
CN(C)[C@@H]1C(=O)C(C(=O)NCN2CCCC2)=C(O)[C@@]2(O)C(=O)C3=C(O)c4c(O)cccc4[C@@](C)(O)C3C[C@@H]12 (some centres not stated),6.22% and 1.93%,
CC1(C)[C@@H](O)CC[C@]2(C)[C@H]3C(=O)C=C4[C@@H]5C[C@@](C)(C(=O)O)CC[C@]5(C)CC[C@@]4(C)[C@]3(C)CC[C@@H]12,6.32% and -6.89%,
Cc1cc(O)c2ccccc2c1O,,15.8 µM (active)
CN1[C@@H]2CC[C@H]1CC(OC(c1ccccc1)c1ccccc1)C2 (some centres not stated),-0.265% and -8.62%,
O=C1NC(=O)/C(=C/c2ccc(-c3ccc(F)cc3O)o2)S1,-4.42%,
O=C1NC(=O)/C(=C/c2ccc3nccnc3c2)S1,-5.45%,
O=c1[nH]c2ccccc2n1CCCN1CCN(C(c2ccccc2)c2ccccc2)CC1,14.5%,
CCCSc1ccc2nc(NC(=O)OC)[nH]c2c1,0.499%,
COC(=O)C1=C(C)NC(C)=C(C(=O)OCC(C)C)C1c1ccccc1[N+](=O)[O-] (configuration not stated),0.875%,
C[C@H](O)[C@H](O)[C@H]1CNc2nc(N)[nH]c(=O)c2N1,-5.73%,
